hgDAF-12 ag: H. glycines DAF-12 receptor agonists, primary screen, cell-based, luminescence, HEK293, GAL4 fusion, UAS-luciferase; Nuclear hormone receptor DAF-12 (Heterodera glycines), GAL4 fusion; HEK293 GAL4-hgDAF12 UAS-luciferase reporter, agonist luminescence; normalized to butyrate control; activation, % at 6.8 µM; actives 1.8% (n = 370,000); AID 687014, 2013;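 active = activation above a cutoff set at the mean of all screened compounds plus 3 SD, cut at about 10% in these data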;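 also: 0% = DMSO wells and 100% = sodium butyrate wells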
hcDAF-12 act: H. contortus DAF-12 nuclear receptor activators, primary screen, cell-based, luminescence, HEK293, lit1-tk-luc reporter; activation, % at 6.8 µM; actives 1.4% (n = 370,000); HEK293 hcDAF-12 lit1-tk-luc reporter; 0% DMSO, 100% Δ7-dafachronic acid; AID 652067, 2013;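 active = activation above the mean of all tested compounds plus 3 SD, cut at about 5.5% in these data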;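 also: 100% = response to 3 µM Δ7-dafachronic acid high control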
ssDAF12 agonist: S. stercoralis DAF-12 nuclear receptor activators, primary screen, cell-based, luminescence, HEK293, GRIP1 co-expression, lit1-tk-luc. activation, % at 6.8 µM. HEK293 ssDAF-12/GRIP1 lit1-tk-luc reporter; % of 3 µM dafachronic acid response. Nuclear hormone receptor DAF-12 (Strongyloides stercoralis). actives 1% (n = 370,000);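 active = activation above the mean over all tested compounds plus 3 SD, cut at about 0.9% in these data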;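 also: 0% = DMSO-only wells and 100% = 3 µM delta7-dafachronic acid wells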
DAX1 inh-1: DAX1 (NR0B1) inhibitors, primary screen, cell-based, HEK293, Gal4-DAX1, luciferase luminescence | actives 0.99% (n = 340,000) | inhibition, % at 6.75 µM | AID 504766, 2011 | HEK293 Gal4-DAX1 luciferase reporter;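 active = inhibition above the mean over all tested compounds plus 3 SD, cut at about 4.2% in these data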;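 also: 0% = DAX1-transfected cells with DMSO and 100% = empty-vector control cells with DMSO; inhibition shows as a rise in luminescence from relieved DAX1 repression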
Target sequence (P51843 207-470 limits assumed): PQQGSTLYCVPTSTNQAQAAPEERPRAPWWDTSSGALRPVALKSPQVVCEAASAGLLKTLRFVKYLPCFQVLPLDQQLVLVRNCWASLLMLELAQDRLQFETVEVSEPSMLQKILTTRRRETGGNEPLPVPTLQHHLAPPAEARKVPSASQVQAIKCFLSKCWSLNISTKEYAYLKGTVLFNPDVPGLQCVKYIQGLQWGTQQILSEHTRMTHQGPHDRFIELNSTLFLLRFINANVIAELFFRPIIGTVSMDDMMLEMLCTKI
DAX1 inh-2: DAX1 (NR0B1) inhibitors on StAR promoter, primary screen, cell-based, luminescence, SF-1 (NR5A1), full-length DAX-1 | actives 1.1% (n = 370,000) | AID 652010, 2013 | HEK293T StAR-luciferase reporter, SF-1/DAX-1 repression relief | inhibition, % at 6.8 µM;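 active = inhibition above the mean over all tested compounds plus 3 SD, cut at about 3.6% in these data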;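 also: 0% = DAX-1 cells with DMSO and 100% = cells lacking DAX-1 with DMSO; higher inhibition means more luminescence from relief of DAX-1 repression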
The depositor's hits bear a star. Only some compounds are listed: those with a hit (about 4.1% of all), similar ones and a draw of the others.

For Nc1c(C(=O)NCCCc2ccccc2)c2nc3ccccc3nc2n1Cc1cccs1 the results were hgDAF-12 ag -4, hcDAF-12 act 2, ssDAF12 agonist 2.3*, DAX1 inh-1 -2 and DAX1 inh-2 -2.
`CO[C@H]([C@H](C)/C=C/N(C)C=O)[C@@H](C)C(=O)CC[C@H](C)[C@H](O)[C@H](C)[C@H]1OC(=O)/C=C/C(C)=C/[C@H](O)[C@H](OC)C[C@@H]2C=CC[C@@H](C[C@H](OC)[C@@H](CO)[C@@H](OC)C[C@@H](OC)[C@@H]1C)O2` gave hgDAF-12 ag -9, hcDAF-12 act -1 and ssDAF12 agonist -1.
Screening Nc1c2c(nc3ccccc13)CCN(Cc1ccccc1)C2 returned hgDAF-12 ag 4, hcDAF-12 act 6.1*, ssDAF12 agonist 0, DAX1 inh-1 1 and DAX1 inh-2 0.
For COc1ccccc1N(CC(=O)NC1CCCCC1)C(=O)c1cnn(C(C)C)c1 the results were hgDAF-12 ag 0, hcDAF-12 act 3, ssDAF12 agonist 1.3*, DAX1 inh-1 0 and DAX1 inh-2 0.
`O=c1c([N+](=O)[O-])cn(O)cc1[N+](=O)[O-]` gave hgDAF-12 ag 5, hcDAF-12 act 1, ssDAF12 agonist -1, DAX1 inh-1 4.4* and DAX1 inh-2 -1.
Screening Cc1ccccc1CCC[C@H](CC1CCCCC1)CN(C)C(=O)Oc1ccccc1 returned hgDAF-12 ag 2, hcDAF-12 act -2, ssDAF12 agonist 0 and DAX1 inh-2 -1.
For O=C(CN1C(=O)[C@@H](Cc2ccccc2)N=C(c2ccccc2)c2ccccc21)NC1CCCCC1 the results were hgDAF-12 ag -2, hcDAF-12 act -2, ssDAF12 agonist 0 and DAX1 inh-2 1.
Clc1ccc([C@H]2CC3CCC2N3)cn1 (stereo partly specified) was read as hgDAF-12 ag 2, hcDAF-12 act 2, ssDAF12 agonist -1 and DAX1 inh-2 0.
CC1(C)CN=C(Nc2nc3ccccc3s2)S1 was read as hgDAF-12 ag 10, hcDAF-12 act 5, ssDAF12 agonist 1.5*, DAX1 inh-1 3 and DAX1 inh-2 3.
C=CCc1ccc(OC)cc1 was read as hgDAF-12 ag 4, hcDAF-12 act 2, ssDAF12 agonist -2, DAX1 inh-1 4.5* and DAX1 inh-2 0.
For CC1CN(CC(=O)c2ccccc2Cl)CC(C)O1 (stereo unspecified) the results were hgDAF-12 ag 4, hcDAF-12 act 1, ssDAF12 agonist -1, DAX1 inh-1 1 and DAX1 inh-2 0.
Screening COP(=O)(OC)OC=C(Cl)Cl returned hgDAF-12 ag -4, hcDAF-12 act 0, ssDAF12 agonist -1 and DAX1 inh-2 1.
`CC1CCN(CC(=O)c2ccccc2Cl)CC1` gave hgDAF-12 ag 11*, hcDAF-12 act 4, ssDAF12 agonist 0, DAX1 inh-1 2 and DAX1 inh-2 1.
`COC(=O)C(O)(c1ccc(NC(=O)NC2CCCCC2)cc1)C(F)(F)F` (stereo unspecified) gave hgDAF-12 ag 11*, hcDAF-12 act 1, ssDAF12 agonist 1, DAX1 inh-1 1 and DAX1 inh-2 2.
O=C1OC(c2ccc(Br)cc2)=N/C1=C\N1CC2CC(C1)c1cccc(=O)n1C2 (stereo unspecified) was read as hgDAF-12 ag 1, hcDAF-12 act -2, ssDAF12 agonist -2, DAX1 inh-1 0 and DAX1 inh-2 0.
For C/C(=N\NC(=S)Nc1ccccc1)c1c(O)n(C)c(=O)n(C)c1=O the results were hgDAF-12 ag 11*, hcDAF-12 act 4, ssDAF12 agonist 0, DAX1 inh-1 1 and DAX1 inh-2 1.
